Shown are actives, neighbours in structure and some others; about 2.2% of the full set was active somewhere.
LGR2 antag – Drosophila LGR2 receptor signaling inhibition | HEK293 LGR2, CRE-luciferase, bursicon-stimulated, 4 h | inhibition, % at 9.99 µM | 380,000 compounds, 0.35% hits | AID 720647;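 active means drop in luminescence signal, shown as inhibition above about 50% in the replicate tests, limit read from the data, passing the limit was not always enough; inconclusive means probably only some replicates passing the limit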;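 further: agonist challenge used bursicon conditioned medium at about half maximal strength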
MITF TRPM1 inh – inhibitors of MITF-driven TRPM1 promoter in melanoma cells | SK-MEL-5 TRPM1 promoter luciferase, 24 h | 330,000 compounds, 0.83% hits | inhibition, % at 12.5 µM;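 active means mean inhibition across replicates of 60% or more, whatever share of single replicates reaches that level; inconclusive means some that reach 60%, reason not given; inactive means mean inhibition across replicates below 60%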
EWS-Fli inh – blocks EWS/Fli oncoprotein-driven transcription; inhibition, % at 12.6 µM; 350,000 compounds, 0.67% hits; AID 651661; A673 NR0B1-luciferase reporter, viability-normalised;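 active means mean inhibition of at least 50% after viability correction, with every replicate also passing that limit; inconclusive means mean reaches 50% but only one of two replicates passes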;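 further: firefly luciferase signal divided by Alamar Blue viability fluorescence both relative to DMSO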
PAX8 inh HTS – PAX8 transcriptional activity inhibition; 360,000 compounds, 1.2% hits; inhibition, % at 12.6 µM; RMG-I TPO-luciferase reporter, SteadyGlo, 24 h; AID 652154;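 active means mean replicate inhibition at least 60% with every replicate also reaching 60%; inconclusive means only one of the two criteria is met; inactive means mean below 60% and not all replicates reaching 60%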;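 further: luciferase light reporting Pax8 driven TPO promoter activity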
LMP1 NFkB inh – Epstein-Barr LMP1 NF-kappaB reporter inhibition | 350,000 compounds, 0.69% hits | inhibition, % at 12.5 µM | LMP1-induced NF-kappaB luciferase reporter cells, luminescence; in the data active means inhibition above about 41%; inconclusive means no clear call, values can overlap the other calls
Shn3 inh set2 – Schnurri-3 reporter inhibition in Clone20 osteoblasts; Clone20 osteoblast Shn3 3'UTR firefly luciferase, 24 h; inhibition, % at 12.5 µM; 360,000 compounds, 0.52% hits;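 active means mean inhibition of at least 75% with every replicate also reaching 75%; inconclusive means mean inhibition at least 75% but some replicate below; inactive means mean inhibition below 75%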
A number is an active result; . = inactive; ? = inconclusive; / = no result given; ! = not active in a repeat.

SMILES | LGR2 antag | MITF TRPM1 inh | EWS-Fli inh | PAX8 inh HTS | LMP1 NFkB inh | Shn3 inh set2
Cc1ccc(S(=O)(=O)N(C)C[C@@H]2Oc3ccc(NC(=O)Cc4ccccc4)cc3C(=O)N([C@H](C)CO)C[C@H]2C)cc1 | . | / | . | . | / | /
CNC(=O)c1ccsc1NC(=O)c1ccc2c(c1)CCCC2 | . | . | . | . | . | .
O=[N+]([O-])c1cnc(Sc2ccncn2)s1 | . | 83.0 | ? | 120.0 | . | .
COc1cccc2oc3ccc(C#Cc4ccccn4)cc3c(=O)c12 | 83 | . | . | . | . | .
NNC(=O)c1[nH]c2ccc(Cl)cc2c1-c1ccccc1 | . | . | . | 66.4 | . | .
C[C@@H]1CCCCO[C@H](CN(C)S(=O)(=O)c2ccc(F)cc2)[C@@H](C)CN([C@H](C)CO)C(=O)c2cc(NC(=O)Nc3ccc(C(F)(F)F)cc3)ccc2O1 | . | / | . | 74! | . | .
O=C(Cn1ncc(Cl)c(Cl)c1=O)c1ccc2c(c1)OCCO2 | ? | . | . | . | . | .
Cc1ccc(S(=O)(=O)N(C)C[C@@H]2Oc3ccc(NC(=O)CCC(F)(F)F)cc3CC(=O)N([C@@H](C)CO)C[C@@H]2C)cc1 | . | . | 66 | . | . | .
O=C1[C@H](Cc2ccccc2)CCn2cc(nn2)COCC2CCCN12 (stereo partly specified) | . | / | . | . | / | /
CC(=O)O[C@]1(C(C)=O)CC[C@H]2[C@@H]3C=C(C)C4=CC(=O)CC[C@@H]4[C@H]3CC[C@@]21C | . | . | . | . | 52 | .
C[C@@H]1CN([C@@H](C)CO)C(=O)c2cc(NC(=O)C3CC3)ccc2O[C@@H]1CN(C)Cc1ccncc1 | . | / | . | . | / | /
Cn1c(=O)c([N+](=O)[O-])c(Cl)c2ccccc21 | . | 95 | 61 | 101 | . | 97
Cc1ccc2[nH]c(-c3ccccc3)cc(=O)c2c1 | / | . | 58 | . | . | .
CC(=O)N1[C@@H]2c3ccc(C4=CCCC4)c(=O)n3C[C@H]1[C@H](CO)[C@H]2C(=O)NC1CCCC1 | . | / | . | / | / | /
C[C@H](CO)N1C[C@H](C)[C@H](CN(C)C(=O)c2ccncc2)OCCCC[C@H](C)Oc2ccc(NC(=O)CCCCCC(=O)Nc3ccccc3N)cc2C1=O | . | / | . | . | / | /
Cn1c2ccccc2c(=O)c2ccc(C#CC3(O)CCCCC3)cc21 | 100 | . | 57 | . | . | .
Cc1ccc(S(=O)(=O)Nc2ccc3c(c2)CC(=O)N([C@H](C)CO)C[C@@H](C)[C@@H](CN(C)Cc2ccc(Cl)c(Cl)c2)O3)cc1 | . | / | . | . | / | /
NC(=O)c1ccsc1NC(=O)c1ccc2c(c1)CCCC2 | 63 | . | . | . | . | .
CC(C)c1ccc(NC(=O)Nc2nc(C(N)C3CCCCC3)cs2)cc1 (stereo unspecified) | . | / | . | . | / | 97
CO[C@@H]1CN(C)C(=O)c2ccc(NC(=O)Nc3cccc(F)c3)cc2OC[C@H](C)N(C(C)=O)C[C@@H]1C | . | / | . | / | / | /
C[C@H]1CN([C@@H](C)CO)C(=O)Cc2cc(NS(=O)(=O)c3ccccc3)ccc2O[C@H]1CN(C)C(=O)Nc1cccc2ccccc12 | . | / | . | . | / | /
COc1cc(OC)cc(-c2c(C#Cc3ccsc3)c3cc(-c4ccc(OC)c(F)c4)ccc3n2C)c1 | . | . | . | . | . | .
C[C@@H]1CN([C@H](C)CO)C(=O)c2cc(NS(=O)(=O)c3ccc(Cl)cc3)ccc2O[C@@H](C)CCCCO[C@@H]1CN(C)Cc1ccccc1 | . | / | . | 112 | / | /
O=C(C[C@@H]1C[C@H]2c3cc(NC(=O)Nc4ccc(C(F)(F)F)cc4)ccc3O[C@H]2[C@H](CO)O1)NCCc1ccccc1 | . | / | . | 100.4 | / | /
COc1ccc(CCn2c(C)cc(C(=O)CCl)c2C)cc1OC | . | . | . | . | . | .
SMILES | LGR2 antag | MITF TRPM1 inh | EWS-Fli inh | PAX8 inh HTS | LMP1 NFkB inh | Shn3 inh set2
NC(N)=NC(=O)c1nc(Cl)c(N2CCCCCC2)nc1N | . | . | . | . | 74 | .
Cc1cc(-n2c(C)cc(C(=O)CCl)c2C)no1 | . | 76 | . | . | . | .
Clc1ccc(Cn2ncc3c(N4CCN(c5ccccc5)CC4)ncnc32)cc1 | . | / | . | 102.1 | / | .
C[C@@H]1CCCCO[C@H](CN(C)Cc2ccc(C(F)(F)F)cc2)[C@H](C)CN([C@@H](C)CO)C(=O)c2cc(NC(=O)CCC(F)(F)F)ccc2O1 | . | / | . | . | / | /
CCCC(=O)Nc1ccc2c(c1)C(=O)N(C)[C@@H]1CC[C@@H](CC(=O)NCc3ccccc3)O[C@H]1CO2 | . | / | . | . | / | /
C/C=C/c1cnc2c(c1)C(=O)N([C@H](C)CO)C[C@H](C)[C@H](CN(C)Cc1ccc3c(c1)OCO3)O2 | . | / | . | . | / | /
CCOC(=O)c1ccc2ncc(C(=O)OCC)c(Nc3ccc(N4CCOCC4)cc3)c2c1 | 55 | . | . | . | . | .

Source: PubChem
